Source: PubChem BioAssay (several laboratories)
An excerpt weighted towards active compounds, which were near 2.4% of everything screened.
SENP8 block-1 = SENP8 protease inhibitors, primary screen, biochemical, luminescence | Sentrin-specific protease 8 (Homo sapiens), Q96LD8 | purified SENP8, Z-RLRGG-aminoluciferin cleavage | inhibition, % at 10 µM | actives 1.2% (n = 330,000); in the data active means inhibition above about 50%
Target sequence (Q96LD8 whole entry, looked up): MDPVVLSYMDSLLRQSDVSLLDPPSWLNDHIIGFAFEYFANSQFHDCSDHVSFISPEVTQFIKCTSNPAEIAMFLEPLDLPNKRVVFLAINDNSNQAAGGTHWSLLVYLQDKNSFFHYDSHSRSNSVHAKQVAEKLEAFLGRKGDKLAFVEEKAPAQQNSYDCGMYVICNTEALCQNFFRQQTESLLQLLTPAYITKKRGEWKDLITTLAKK
SENP6 block = SENP6 protease inhibitors, primary screen, biochemical, luminescence, uHTS | Sentrin-specific protease 6 (Homo sapiens), Q9GZR1 | Recombinant SENP6 catalytic domain, aminoluciferin luminescence | inhibition, % at 10 µM | actives 1.8% (n = 330,000);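 active means inhibition above about 50% at the single tested dose, limit read from the data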;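 further: plate controls were DMSO wells with enzyme for no effect and DMSO wells lacking enzyme for full effect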
SENP7 inh = SENP7 protease inhibitors, primary screen, biochemical, luminescence, uHTS. recombinant SENP7, Z-RLRGG-aminoluciferin luminescence, 40 min. inhibition, % at 5 µM. actives 1.5% (n = 330,000);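 active means inhibition above about 50% at the single test dose, limit read from the data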;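 further: plate controls were DMSO with enzyme for no effect and no enzyme buffer wells for full effect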
Target sequence (Q9BQF6 706-1050 limits assumed): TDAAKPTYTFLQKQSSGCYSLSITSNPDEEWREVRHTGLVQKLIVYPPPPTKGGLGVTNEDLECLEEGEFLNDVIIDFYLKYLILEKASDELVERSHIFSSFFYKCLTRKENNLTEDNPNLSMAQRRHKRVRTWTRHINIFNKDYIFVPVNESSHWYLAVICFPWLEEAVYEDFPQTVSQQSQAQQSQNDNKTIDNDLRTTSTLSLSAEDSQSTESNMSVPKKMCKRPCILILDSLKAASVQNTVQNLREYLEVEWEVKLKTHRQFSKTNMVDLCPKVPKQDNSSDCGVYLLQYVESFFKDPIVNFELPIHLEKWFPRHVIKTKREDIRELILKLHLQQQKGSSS
SENP8 block-2 = human SENP8 protease inhibitors, primary screen, biochemical, fluorescence, Nedd8 protein substrate, uHTS; recombinant SENP8; actives 0.64% (n = 360,000); inhibition, % at 20 µM; AID 602440, 2012; Sentrin-specific protease 8 (Homo sapiens), Q96LD8; in the data active means inhibition mostly above about 40%, no sharp cut-off; inactive means mostly below about 27%
Platelet DG rel = inhibitors of platelet dense granule secretion, primary screen, cell-based, MLPCN, human platelets | actives 0.22% (n = 300,000) | inhibition, %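 (compounds screened at 7.5 µM in platelet-rich plasma)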 | human platelet-rich plasma, SFLLRN dense granule ATP release, luminescence;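 active means mean replicate score, as percent of positive control, at or above 50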
SENP8 confirm = SENP8 protease inhibitors, retest, confirmation, biochemical, luminescence, single concentration; actives 40% (n = 6,200); shares compounds with SENP7 inh; Recombinant SENP8, Z-RLRGG-aminoluciferin luminescence, 60 min; inhibition, % at 12.5 µM; AID 488912, 2010;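 active means mean inhibition across replicates above about 50%, limit read from the data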
SENP6 confirm = SENP6 protease inhibitors, confirmation, biochemical, luminescence, single concentration | shares compounds with SENP7 inh | recombinant SENP6, Z-RLRGG-aminoluciferin luminescence | inhibition, % at 12.5 µM | actives 58% (n = 6,200)
SENP7 confirm = SENP7 protease inhibitors, retest, confirmation, biochemical, luminescence, single concentration. recombinant SENP7, Z-RLRGG-aminoluciferin luminescence, 40 min. actives 69% (n = 6,200). inhibition, % at 12.5 µM. shares compounds with SENP7 inh. AID 488917, 2010
Casp3 SENP sel = caspase-3 protease inhibitors, confirmation, selectivity assay for SENP inhibitor project, biochemical, single concentration; shares compounds with SENP7 inh; inhibition, % at 12.5 µM; purified caspase-3, Z-DEVD-aminoluciferin luminescence, 60 min; actives 60% (n = 6,200);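 active means mean inhibition above about 50%, limit read from the data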;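 further: plate controls were enzyme with DMSO for no effect and wells without caspase-3 for full effect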
Luc interf = luminescence interference (SENP counter-screen). shares compounds with SENP7 inh. Pre-incubated SENP8/Z-RLRGG-aminoluciferin, luciferase luminescence interference. inhibition, % at 12.5 µM. actives 39% (n = 6,200). AID 488919;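 active means mean inhibition above about 50% when retested at one dose, limit read from the data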;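 further: plate controls were DMSO wells with completed reaction for no effect and substrate without enzyme for full effect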
An asterisk follows results filed as active; . = no result given.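 How the source made its calls, unless noted: active means mean inhibition above about 50% in the one-dose retest (limit read from the data); inactive means the rest.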

SMILES	SENP8 block-1	SENP6 block	SENP7 inh	SENP8 block-2	Platelet DG rel	SENP8 confirm	SENP6 confirm	SENP7 confirm	Casp3 SENP sel	Luc interf
O=C(NNc1cccc(Cl)n1)Nc1ccc(Cl)cc1	-6	11	-10	-2	-5	.	.	.	.	.
N/C(=N\OC(=O)c1ccccc1Cl)c1ccccn1	93*	96*	100*	6	56*	97*	98*	102*	98*	97*
Cc1cc(C(=O)N/N=C/C=C/c2ccccc2)c(C)o1	-15	8	0	8	7	.	.	.	.	.
Cc1ccc2nc(-c3ccc4c(c3)NC(=O)CO4)cn2c1	-6	-13	1	-199	-1	.	.	.	.	.
Cc1ccccc1Nc1nc2ccccc2s1	68*	0	72*	10	-2	84*	84*	95*	69*	71*
O=C(Nc1sc2c(c1C(=O)O)CCCC2)c1cccs1	85*	93*	56*	-42	-3	3	90*	98*	86*	90*
Cc1ccc(NC(=O)c2oc3ccccc3c2C)nc1	15	55*	47	-2	-16	37	30	70*	42	11
Cc1ccc(O)c(C(=O)/C=C/c2ccc3c(c2)OCCCO3)c1	3	31	-11	14	-3	.	.	.	.	.
CCOc1ccc(NC(=O)c2ccccc2CO)cc1	-16	13	1	16	5	.	.	.	.	.
CCC(C)c1ccc(NC(=O)c2cccs2)cc1 (configuration not stated)	87*	90*	84*	13	6	92*	93*	99*	76*	82*
CCOc1ccccc1N=Nc1c(C)[nH]n(C(N)=S)c1=O	-3	-15	-8	29	-9	.	.	.	.	.
O=[N+]([O-])c1cnccc1Nc1ccccc1	4	-4	7	19	-5	.	.	.	.	.
O=C(Nc1cccc(Cl)c1)c1ccc2c(c1)OCCO2	92*	91*	95*	-3	.	0	93*	101*	89*	94*
O=C(CCN1C(=O)[C@@H]2Cc3ccccc3CN2C1=O)N[C@@H](C(=O)O)c1ccccc1	-7	-16	6	1	-1	.	.	.	.	.
CCOC(=O)C1(C(F)(F)F)N=C(C(F)(F)F)Nc2ccccc21 (configuration not stated)	-5	3	72*	5	0	9	7	2	-4	-8
Cc1ccc(OCc2nc3ccccc3[nH]2)cc1	61*	45	68*	4	-2	52*	53*	78*	70*	61*
COc1ccc(CNC(=O)CN2C(=O)NC(Cc3ccccc3)(c3ccccc3)C2=O)cc1OC (configuration not stated)	-13	-14	-5	6	.	.	.	.	.	.
COc1ccc(NC(=O)Cn2ncn3nc(-c4ccc(OC)cc4)cc3c2=O)cc1	5	-11	-2	1	-12	.	.	.	.	.
CN(C)c1ccc(-c2nnc(-c3cccs3)o2)cc1	60*	72*	79*	-398	3	2	51*	76*	2	4
C/C(=N\NC(=O)c1ccc2c(c1)OCCO2)c1ccccc1	86*	89*	96*	16	71*	2	87*	99*	94*	82*
CCCCN1CC2([N+](=O)[O-])C=CC(=O)C([N+](=O)[O-])(C1)C2CC(=O)c1ccccc1 (configuration not stated)	-8	88*	-1	8	-9	4	-1	2	4	3
CNC(=S)NC1(C)CCS(=O)(=O)C1 (configuration not stated)	9	-6	7	21	-2	.	.	.	.	.
CCCCCc1ccc(-c2ccc(/C=C/C(=O)O)cc2)nc1	45	76*	7	-33	16	76*	68*	88*	28	28
O=C(Nc1ccc(Cl)cc1)Nc1ccc(S(=O)(=O)Nc2ncccn2)cc1	8	12	-5	6	0	.	.	.	.	.
CCCNC(=O)C1(C)CCN(C(=O)c2c(Cl)cccc2Cl)C1 (configuration not stated)	.	.	.	-9	.	.	.	.	.	.
SMILES	SENP8 block-1	SENP6 block	SENP7 inh	SENP8 block-2	Platelet DG rel	SENP8 confirm	SENP6 confirm	SENP7 confirm	Casp3 SENP sel	Luc interf
O=C(COC(=O)/C=C/c1ccc(Cl)cc1Cl)NCC1CCCO1 (configuration not stated)	-7	-4	2	9	.	.	.	.	.	.
CCOC(=O)c1ccccc1N/C=C/C(=O)c1ccccc1	8	50*	31	-310	-3	32	36	64*	36	34
Cc1oc(C(C)(C)C)cc1C(=O)Nc1cccc(C(=O)O)c1	-5	3	-1	6	10	.	.	.	.	.
O=c1cc(-c2ccccc2)oc2ccc(Br)cc12	45	42	73*	15	.	8	9	14	22	6
O=C(O)c1cccc(-c2nnn(Cc3ccccc3)n2)c1	-10	10	1	22	-6	.	.	.	.	.
COc1ccc(CN2C(=O)Cc3c2nc(N)c2c(N)nc(N4CCOCC4)c(C#N)c32)cc1	30	66*	27	-446	-3	-6	-1	-10	1	1
Cc1cccc(/C=C2\CCC(C3CCCC3)C2=O)c1 (configuration not stated)	4	33	7	11	-9	.	.	.	.	.
Cc1cc(C(=O)Nc2ccccc2C(=O)O)oc1C	47	64*	13	2	-5	68*	64*	90*	88*	73*
O=C(c1ccccc1)c1cccc(C(=O)c2ccccc2)c1	-13	-2	-4	8	.	.	.	.	.	.
CCOC(=O)c1c(C)[nH]c(C(=O)Nc2ccc3c(c2)OCO3)c1C	60*	16	84*	.	4	9	80*	96*	79*	48
COC(=O)C[C@H]1CC[C@H](NC(=O)c2cccc(F)c2)[C@@H](CO)O1	.	.	.	18	.	.	.	.	.	.
O=C1c2ccccc2C(=O)C1(CO)c1ccc(OC(F)F)cc1	94*	94*	3	12	16	4	98*	103*	96*	57*
O=C(NCCN1CCCC1)c1ccccc1Cl	2	0	0	17	-4	.	.	.	.	.
